Inconclusive results are not listed. A call without a number means that no potency is given here. Values without a mark were called inactive. Calls of active or inactive are those of the source. Calls follow the shape of the dose curve; as a rule, active = well fitted curve in the direction sought with a large enough effect; inconclusive = small, poorly fitted or top-dose-only effect, or another doubt; inactive = no such curve, though single readings can be large; an effect the other way counts as inactive or inconclusive.
Legend:
[1] = qHTS of pediatric cancer cell lines to identify multiple opportunities for drug repurposing: Primary screen for TC32 cells (AID 1347089); also: nearly all actives have a fitted effect of over 60% in size
How it was run: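 Measured quantity: luminescence from CellTiter-Glo, reflecting metabolically active TC32 cells following 48 h of compound. Curves came straight from multi-point titrations, with 8 or 11 points in primary and 11 in confirmatory screening.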

[2] = qHTS of pediatric cancer cell lines to identify multiple opportunities for drug repurposing: Primary screen for DAOY cells (AID 1347090); also: nearly all actives have a fitted effect of over 55% in size
How it was run: (§1)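 Viability measured as metabolically active cells via CellTiter-Glo luminescence following 48 hours of compound exposure, 11-point dilutions in confirmatory testing. 500-1,000 cells/well plated 5 hours before dosing; controls were DMSO and 2.3 µM bortezomib.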

[3] = qHTS of pediatric cancer cell lines to identify multiple opportunities for drug repurposing: Primary screen for SJ-GBM2 cells (AID 1347091)
How it was run: as §1

[4] = qHTS of pediatric cancer cell lines to identify multiple opportunities for drug repurposing: Primary screen for SK-N-MC cells (AID 1347093)
How it was run: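 Metabolically active cells were quantified by ATP-dependent luminescence (CellTiter-Glo, 15 min at room temperature) following 48 h treatment. Cells had been plated at 500-1,000 per well and settled for 5 h beforehand.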

[5] = qHTS of pediatric cancer cell lines to identify multiple opportunities for drug repurposing: Primary screen for NB-EBc1 cells (AID 1347095)
How it was run: (§2)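 Readout: CellTiter-Glo luminescence, 48 h treatment. Controls DMSO (neutral) and bortezomib 2.3 µM final (positive). Potency and efficacy taken from primary-screen concentration-response curves.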

[6] = qHTS of pediatric cancer cell lines to identify multiple opportunities for drug repurposing: Primary screen for Saos-2 cells (AID 1347097); also: nearly all actives have a fitted effect of over 40% in size
How it was run: as §2

[7] = qHTS of pediatric cancer cell lines to identify multiple opportunities for drug repurposing: Primary screen for NB1643 cells (AID 1347099); also: nearly all actives have a fitted effect of over 50% in size
How it was run: as §2

[8] = qHTS of pediatric cancer cell lines to identify multiple opportunities for drug repurposing: Primary screen for LAN-5 cells (AID 1347100)
How it was run: (§3)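 Viability after 48 h compound treatment at 37C, 500-1,000 cells/well, read as ATP luminescence with CellTiter-Glo. Primary screens used 11-point (MIPE, 0.78 nM-46 µM) or 8-point (NPC, 0.59 nM-46 µM) final concentrations; follow-up screens used 11-point dilutions.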

[9] = qHTS of pediatric cancer cell lines to identify multiple opportunities for drug repurposing: Primary screen for BT-12 cells (AID 1347101); also: nearly all actives have a fitted effect of over 25% in size
How it was run: (§4)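 Cells (500-1,000/well) rested 5 h, then received compounds for 48 h; metabolically active cells were measured by CellTiter-Glo luminescence. Final concentrations spanned up to 46 µM (MIPE, 11-point) or 0.59 nM-46 µM (NPC, 8-point) in primary screens, 11-point in follow-ups.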

[10] = qHTS of pediatric cancer cell lines to identify multiple opportunities for drug repurposing: Primary screen for Rh18 cells (AID 1347102); also: nearly all actives have a fitted effect of over 65% in size
How it was run: as §3

[11] = qHTS of pediatric cancer cell lines to identify multiple opportunities for drug repurposing: Primary screen for OHS-50 cells (AID 1347103); also: nearly all actives have a fitted effect of over 40% in size
How it was run: as §4

[12] = qHTS of pediatric cancer cell lines to identify multiple opportunities for drug repurposing: Primary screen for RD cells (AID 1347104); also: nearly all actives have a fitted effect of over 55% in size
How it was run: as §2

[13] = qHTS of pediatric cancer cell lines to identify multiple opportunities for drug repurposing: Primary screen for MG 63 (6-TG R) cells (AID 1347105); also: nearly all actives have a fitted effect of over 50% in size
How it was run: as §2

[14] = qHTS of pediatric cancer cell lines to identify multiple opportunities for drug repurposing: Primary screen for BT-37 cells (AID 1347094)
How it was run: as §2

[15] = qHTS of pediatric cancer cell lines to identify multiple opportunities for drug repurposing: Primary screen for U-2 OS cells (AID 1347096); also: nearly all actives have a fitted effect of over 50% in size
How it was run: as §3

[16] = qHTS of pediatric cancer cell lines to identify multiple opportunities for drug repurposing: Primary screen for SK-N-SH cells (AID 1347098); also: nearly all actives have a fitted effect of over 65% in size
How it was run: as §4

[17] = qHTS of pediatric cancer cell lines to identify multiple opportunities for drug repurposing: Primary screen for control Hh wild type fibroblast cells (AID 1347106); also: nearly all actives have a fitted effect of over 55% in size
How it was run: as §3

[18] = qHTS of pediatric cancer cell lines to identify multiple opportunities for drug repurposing: Primary screen for A673 cells (AID 1347092); also: nearly all actives have a fitted effect of over 45% in size
How it was run: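 Cells are plated, rested 5 h, dosed by pintool, incubated 48 h, then lysed with CellTiter-Glo and read by luminescence. DMSO is the neutral control; bortezomib at 2.3 uM final is the positive control.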
Potency is read from the fitted curve at half-maximal effect.

Compound | Potency [1] | Potency [2] | Potency [3] | Potency [4] | Potency [5] | Potency [6] | Potency [7] | Potency [8] | Potency [9] | Potency [10] | Potency [11] | Potency [12] | Potency [13] | Potency [14] | Potency [15] | Potency [16] | Potency [17] | Potency [18]
Nc1nc(NCCNc2ncc(-n3ccnc3)c(-c3ccc(Cl)cc3Cl)n2)ccc1[N+](=O)[O-] | inactive | 14800 nM (active) | 4690 nM (active) | 1660 nM (active) | 13200 nM (active) | 26400 nM (active) | 18700 nM (active) | 10500 nM (active) | 24300 nM (active) | 14800 nM (active) | 19300 nM (active) | 14800 nM (active) | 14800 nM (active) |  |  |  |  | 
C#Cc1cccc(Nc2ncnc3cc(OC)c(OCCCCCCC(=O)NO)cc23)c1 | 5230 nM (active) | 59 nM (active) | 118 nM (active) | 11.8 nM (active) | 148 nM (active) | 209 nM (active) | 74.3 nM (active) | 332 nM (active) | 2170 nM (active) | 469 nM (active) | 485 nM (active) |  | 118 nM (active) | 611 nM (active) | 1480 nM (active) | 121 nM (active) |  | 
O=c1[nH]c(=O)n(C2CCCO2)cc1F (stereo not given) | inactive | inactive | inactive | inactive | inactive | inactive | inactive | inactive | inactive | inactive | inactive | inactive | inactive | inactive | inactive | inactive |  | 
Cc1ccc(S(=O)(=O)Nc2cc(Cl)ccc2C(=O)Nc2nc(-c3ccccc3)cs2)cc1 | inactive | 11800 nM (active) | 7430 nM (active) | 7430 nM (active) | 7430 nM (active) | 14800 nM (active) | 3720 nM (active) | 9350 nM (active) |  | inactive | 8630 nM (active) | 10500 nM (active) | 9350 nM (active) | 17200 nM (active) |  | inactive | inactive | 
Cn1c2cc(S(C)=O)sc2c2cnn(Cc3cccc(N)c3)c(=O)c21 (stereo not given) | inactive | inactive | inactive | inactive | inactive |  | inactive | inactive | inactive | inactive | inactive | inactive | inactive | inactive | inactive |  |  | 
CS(=O)(=O)c1ccc(-c2cnc(N)c(C(=O)Nc3ccccc3)n2)cc1 | inactive | inactive | 5900 nM (active) | 4180 nM (active) |  | inactive | inactive |  | inactive |  |  | inactive | inactive | inactive | inactive | inactive | inactive | 
CC(C)c1nn(-c2c(Cl)cccc2Cl)c2nc(Cc3ccc(OCCO)cc3)[nH]c(=O)c12 | 131 nM (active) | 74.3 nM (active) |  | 41.8 nM (active) | 93.5 nM (active) |  |  |  | 54.4 nM (active) |  | 54.4 nM (active) | 132 nM (active) |  | 96.8 nM (active) | inactive |  | inactive | 37.2 nM (active)
CCCCCCCCCC(=O)N[C@@H](Cc1c[nH]c2ccccc12)C(=O)N[C@H](CC(N)=O)C(=O)N[C@@H](CC(=O)O)C(=O)N[C@@H]1C(=O)NCC(=O)N[C@@H](CCCN)C(=O)N[C@@H](CC(=O)O)C(=O)N[C@H](C)C(=O)N[C@@H](CC(=O)O)C(=O)NCC(=O)N[C@H](CO)C(=O)N[C@@H]([C@@H](C)CC(=O)O)C(=O)N[C@@H](CC(=O)c2ccccc2N)C(=O)O[C@@H]1C | inactive | inactive |  | inactive | inactive | inactive | inactive | inactive | inactive | inactive | inactive | inactive | inactive | inactive | inactive | inactive | inactive | inactive
COc1ccc(CC2SC(=O)NC2=O)cc1C(=O)NCc1ccc(C(F)(F)F)cc1 (stereo not given) | inactive | inactive | inactive |  |  | inactive |  | inactive |  |  | inactive | inactive | inactive | inactive | inactive | inactive | inactive | 
CC(C)(C)c1cc(C(C)(C)C)c(NC(=O)c2c[nH]c3ccccc3c2=O)cc1O | inactive | inactive | inactive |  | inactive |  | inactive | inactive | inactive | inactive | inactive | inactive | inactive | inactive | inactive | inactive | inactive | inactive
O=C(C=Cc1cccnc1)NCCCCC1CCN(C(=O)c2ccccc2)CC1 | 4.7 nM (active) | inactive | 16.6 nM (active) |  | 11.8 nM (active) |  |  |  |  |  |  |  |  |  |  | 482 nM (active) | inactive | 
CC(O)C1C(=O)N2C(C(=O)O)=C(SC3CNC(C(=O)N(C)C)C3)C(C)C12 (stereo not given) | inactive | inactive |  | inactive | inactive | inactive |  | inactive | inactive |  | inactive |  | inactive | inactive | inactive | inactive | inactive | inactive
Cc1c(Cn2c(C)nc3c(C(=O)O)cc(N4CCOCC4)cc32)cccc1C(F)(F)F | inactive | 7430 nM (active) | inactive | 59 nM (active) | 14800 nM (active) |  |  | inactive | inactive | inactive |  | 1660 nM (active) | 2960 nM (active) | inactive |  |  | inactive | 
COc1c(N2C[C@@H]3CCCN[C@H]3C2)c(F)cc2c(=O)c(C(=O)O)cn(C3CC3)c12 | inactive | inactive | inactive | inactive | inactive | inactive | inactive | inactive | inactive |  | inactive | inactive | inactive | inactive | inactive | inactive |  | 
CC(C)(O)CCc1ccc(OCc2cc(-c3cccc(OC(F)F)c3)c3ncccc3c2)cc1 | inactive | inactive | inactive |  | inactive | inactive | 18700 nM (active) | inactive | inactive | inactive |  | inactive | inactive | inactive | inactive |  | inactive | 
CN1CCN(Cc2ccc(NC(=O)Nc3ccc(Oc4cc(NC(=O)C5CC5)ncn4)cc3)cc2C(F)(F)F)CC1 | 294 nM (active) | 590 nM (active) |  | 332 nM (active) | 935 nM (active) | 590 nM (active) | 526 nM (active) | 2350 nM (active) | 485 nM (active) |  | 485 nM (active) | 662 nM (active) | 1870 nM (active) | 544 nM (active) | inactive | 764 nM (active) | 8330 nM (active) | 148 nM (active)
COc1ccc2c(OCc3nnc4ccc(-c5ccccc5)nn34)ccnc2c1 | inactive | inactive |  | inactive | inactive | inactive | inactive | inactive | inactive | inactive | inactive | inactive | inactive | inactive | inactive | inactive |  | inactive

Source: PubChem BioAssay (NCATS)
